A short description of assay [1]: NCI Yeast Anticancer Drug Screen. Data for the rad50 strain (AID 155).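 Further: 0% = growth of vehicle-only cultures of the same strain.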 The note with it: S. cerevisiae rad50 strain growth inhibition; at 50.0 µM; stronger effect = higher value. An outline of the steps: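 Cells are treated with compound, grown, and their growth is then scored against vehicle-only cultures of the same repair-deficient yeast strain.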
Assay [2] can be described thus: NCI Yeast Anticancer Drug Screen. Data for the mec2-1 strain (AID 157). The following applies: S. cerevisiae mec2-1 strain, at 50.0 µM, stronger effect = higher value. Summed up: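 Vehicle-treated cultures served as reference for growth inhibition of compound-exposed mec2-1 yeast.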
A short description of assay [3]: NCI Yeast Anticancer Drug Screen. Data for the sgs1 mgt1 strain (AID 161).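 Further: 0% = growth of cultures given vehicle only.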 The following applies: S. cerevisiae sgs1 mgt1 strain, at 50.0 µM, stronger effect = higher value. Summed up: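 Genetically altered yeast, compound exposure, growth inhibition relative to vehicle.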
The nature of assay [4]: NCI Yeast Anticancer Drug Screen. Data for the cln2 rad14 strain (AID 165).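 Further: 0% = growth equal to vehicle treated cultures.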 The following applies: S. cerevisiae cln2 rad14 strain, at 50.0 µM, stronger effect = higher value. An outline of the steps:
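Each compound was tested on cln2 rad14 yeast. Inhibition of growth was calculated against vehicle-exposed controls.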

Assay [5] can be described thus: NCI Yeast Anticancer Drug Screen. Data for the bub3 strain (AID 167). The note with it: S. cerevisiae bub3 mutant strain, at 50.0 µM, stronger effect = higher value. An outline of the steps:
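Part of a panel of yeast mutants defective in DNA damage repair or cell cycle regulation. Each strain is grown with compound, and inhibition is calculated relative to solvent-treated cultures.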

Assay [6] can be described thus: NCI Yeast Anticancer Drug Screen. Data for the mlh1 rad18 strain (AID 175). The note with it: S. cerevisiae mlh1 rad18 strain growth inhibition; at 50.0 µM; stronger effect = higher value. An outline of the steps:
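Vehicle-treated cultures served as the reference for growth inhibition in a yeast strain carrying DNA damage repair alterations exposed to each compound.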

Several values for one entry are separate records, joined by “and”; a condition that tells them apart may be missing. Equal values may be shown once. This is part of a sample that, as a whole, favours compounds with a hit. Of some 79,000 tested, about 15% had one in any assay. Values without a mark were called inactive. Activity calls are given as the source filed them. No stated cut-off is given here; in the data, active means growth inhibition above about 70%; inactive means the rest.

Regarding `CC(=O)OC1CC2(O)C(CCC3(C)C(c4ccc(=O)oc4)CCC32O)C2(C)C1=CC(O)C1OC12` (configuration not stated), the growth inhibition in assay [1] is 3.95%; in assay [2] it was 6.85%; in assay [3], -12.4%; in assay [4], -1.7%; in assay [5], -2%; in assay [6] it was -13.9%.
With `CN1C(=O)N(C)P1(Cl)(Cl)Cl`, the growth inhibition was 18.6% in assay [1]; -6.15% in assay [2]; 3.15% in assay [3]; -36.6% in assay [4]; 0.2% in assay [5]; -14.9% in assay [6].
For `N#CC(c1ccccc1)N1CCCN(C(C#N)c2ccccc2)C1c1ccc(N(CCCl)CCCl)cc1` (configuration not stated), the growth inhibition is 11.1% in assay [1]; -1.5% in assay [2]; 2.25% in assay [3]; -17.3% in assay [4]; 9.65% in assay [6].
With `c1cnc[c]([Hg][c]2cccnc2)c1`, the growth inhibition is 40.1% in assay [1]; 56.5% in assay [2]; 37.2% in assay [3]; 88.8% (active) in assay [5]; 53.4% in assay [6].
Regarding `O=[P+](O)C(O)c1ccccc1` (configuration not stated), the growth inhibition in assay [1] is -20.6%; in assay [2], -27.9%; in assay [3], -14.1%; in assay [4], 4.9%; in assay [5], -10.8%; in assay [6] it was -7.7%.
Regarding `O=C(CCN1CC2CCC(CC2)C1)c1cccs1`, the growth inhibition was -15.8% in assay [1]; -21.9% in assay [2]; -16.4% in assay [3]; -13.9% in assay [4]; -45.8% in assay [5]; -28.8% in assay [6].
As to `C=C(C)C1(CC(C)C)C(=O)NC(=O)NC1=O`, the growth inhibition in assay [1] is 7.4% and 2.9%; in assay [2] it was 6.4% and 0.4%; in assay [3], -7.55% and 1.75%; in assay [4], 2.3% and -2.6%; in assay [5], -14.8% and 8.15%; in assay [6], -5.9% and -4.3%.
`O=P(O)(O)SP(=O)(O)O.[Co]`: the growth inhibition in assay [1] is 22.2%; in assay [2], 6.9%; in assay [3], 11.2%; in assay [4], -8.9%; in assay [5] it was -12.8%; in assay [6] it was 14.2%.
`Cc1ccc(SP(=S)(Sc2ccc(C)cc2)Sc2ccc(C)cc2)cc1`: the growth inhibition in assay [1] is 11.7%; in assay [2] it was -65.8%; in assay [3], -4.15%; in assay [4], -29.9%; in assay [5], -12.2%; in assay [6], 10%.
Take `O=C1CC2OCC=C3CN4CCC56c7ccccc7N1C5C2C3CC46` (configuration not stated) (tested in a mixture with another compound): the growth inhibition was 25% and 2.65% and 6.9% in assay [1]; -7.15% and 22.6% and -14.6% in assay [2]; -15.7% and -7.3% and -9.45% in assay [3]; 3.35% and 5.1% and -9.9% in assay [5]; 5.7% and 9.45% and 10.1% in assay [6].
On to `[Br][Ni][Br].c1ccc([PH+](CC[PH+](c2ccccc2)c2ccccc2)c2ccccc2)cc1`, for which the growth inhibition in assay [1] is -36.1%; in assay [2], -7.15%; in assay [3], -23.8%; in assay [4], 32.2%; in assay [5] it was 8.9%; in assay [6] it was 0.9%.
`C/C=C1/CC(C)C(C)(O)C(=O)OCC2CCN3CCC(OC1=O)C23` (configuration not stated): the growth inhibition is 13.5% in assay [1]; -1.75% in assay [2]; 6.8% in assay [3]; 23.1% in assay [5]; 18.4% in assay [6].
Regarding `N=C(N)SCc1ccc(Cl)c(Cl)c1` (tested in a mixture with another compound), the growth inhibition in assay [1] was 13.6%; in assay [2], 10.8%; in assay [3] it was -3.55%; in assay [4] it was -6.1%; in assay [6] it was 10.7%.
Taken in the same sequence, the figures for `CN(C)P1P(N(C)C)P(N(C)C)P1N(C)C` (configuration not stated) were -25.4%, 9.75%, 2.2%, -58.7% and -1.2%.
On to `[Cl][Co][Cl].[NH-]CC[NH-].[NH-]CC[NH-]`, for which the growth inhibition in assay [1] was 19.2% and -9.85%; in assay [2], 9.3% and 29.6%; in assay [3], 25.2% and -4.55%; in assay [4] it was -9.95% and 9.2%; in assay [6] it was 37% and -23.4%.
On to `Cc1c(OCC(=O)N/N=C/c2ccc(N(CCCl)CCCl)cc2)ccc2c(=O)c3ccccc3oc12`, for which the growth inhibition is -1.95% in assay [1]; -10.3% in assay [2]; -3.15% in assay [3]; -15.5% in assay [4]; -8.35% in assay [6].
With `C[C@]12CC[C@H](O)C[C@H]1CC[C@@H]1[C@@H]2CC[C@]2(C)[C@@H](C3=CC(=O)OC3)CC[C@]12O`, the growth inhibition in assay [1] was -3.9%; in assay [2], 12.4%; in assay [3] it was 5.55%; in assay [5], 15.3%; in assay [6] it was 8.4%.
On to `CCOP(=O)(OCC)C(=C(Cl)Cl)C(Cl)Cl`, for which the growth inhibition in assay [1] is 82.6% (active); in assay [2], 85.2% (active); in assay [3], 8.75%; in assay [4], 37.6%; in assay [5], -17.1%; in assay [6], 49.8%.
For `CS(=O)(=O)OC1C2CC(C1OS(C)(=O)=O)C(c1ccccc1)C2C(=O)O` (configuration not stated), the growth inhibition in assay [1] is 25%; in assay [2], 21%; in assay [3], 31.4%; in assay [4], 12.2%; in assay [6], 34.2%.
`O=C1NC(=O)C2(OC3c4ccccc4C=CN3C3=C2C(=O)CCC3)C(=O)N1` (configuration not stated): the growth inhibition in assay [1] is 11.5%; in assay [2], 1.8%; in assay [3], -6.1%; in assay [4] it was 52.4%; in assay [5], 10.1%; in assay [6], 7.4%.
As for `Cc1cc(N(CCCl)CCCl)ccc1C=N/C(C#N)=C(\N)C#N`, the growth inhibition is 2.05% in assay [1]; -9.05% in assay [2]; -4.8% in assay [3]; -8.6% in assay [4]; -1.9% in assay [5]; -4.85% in assay [6].
For `CCOP(=O)(OCC)/C(C#N)=C(\C)c1ccco1`, the growth inhibition in assay [1] is -26.4%; in assay [2] it was -28.9%; in assay [3], -15.3%; in assay [4] it was -18.4%; in assay [5], -11.6%; in assay [6], -1.2%.

Values taken from PubChem BioAssay (NCI).
